Consider 93 compounds from PubChem BioAssay AID492956 (The Scripps Research Institute Molecular Screening Center, 2010).

For orientation: inhibition means the drop in the measured response relative to a control, in per cent.

Structures are written as SMILES. The campaign covered roughly 340,000 compounds. About 3,300 (0.97%) were called active. For the sample, actives were picked, then their nearest neighbours and some compounds at random. A number with no mark means an inactive call.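 How the source made its calls: active means inhibition above the mean over all tested compounds plus 3 SD (cut at about 30% in these data); inactive means the rest.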

The target in the experiment is Platelet-activating factor acetylhydrolase 2, cytoplasmic (Homo sapiens) (UniProt Q99487). Put plainly: inhibition of cytoplasmic PAF acetylhydrolase 2 – biochemical, fluorescence polarization, human, primary screen (AID 492956).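 Further: inhibitors block probe labeling of enzyme so polarization drops; 0% = enzyme with DMSO and 100% = wells lacking PAFAH2 protein.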 As to conditions: recombinant PAFAH2, FP-rhodamine activity probe, at 3.39 µM, active compounds read high.
For the compound `CC1=C(C(=O)OC2CCCCC2)C(c2ccccc2F)NC(=O)N1` (stereo not drawn), the inhibition is -4.88%.

In the case of `O=C(COC(=O)CCc1ccc(S(=O)(=O)N2CCOCC2)cc1)Nc1cccc(Cl)c1`, the inhibition was 0.83%.

As to `CC(NC(=O)c1ccccc1)C(=O)OCC(=O)Nc1cccc(S(=O)(=O)N2CCCC2)c1` (stereo not drawn), the inhibition is 7.86%.

On to `O=C1C2(c3ccccc3)CN(CCCO)CC1(c1ccccc1)CN(CCCO)C2`, for which the inhibition is 7.66%.

For `CCOc1ccc(/C=C/C(=O)N(CC)CC(=O)NCc2cccs2)cc1OC`, the inhibition was 5.35%.

On to `CCN(CC)S(=O)(=O)c1ccc2nc(CSc3nnnn3-c3ccc(O)cc3)[nH]c2c1`, for which the inhibition is -3.11%.

Consider `O=C(CN(Cc1ccccc1)C(=O)c1ccc2c(c1)OCCO2)NCc1ccc2c(c1)OCO2`, for which the inhibition was 1.54%.

Turning to `CCCN(CC1CC1)C(=O)COC(=O)c1ccc(C)cc1O`, the inhibition was 6.82%.

`CC(=O)c1c(C)[nH]c(C(=O)OCC(=O)NCCC(C)C)c1C`: the inhibition was 30.4% (active).

`C=CCN(C(=O)c1cc(C)cc(C)c1)C1(C(=O)Nc2ccccc2)CCN(C(C)C)CC1`: the inhibition is -2.17%.

Consider `CCOC(=O)C1C(=O)OC2(CCCC2)C1C(=O)OCC` (stereo not drawn), for which the inhibition is -3.56%.

As to `O=C1C=C(NS(=O)(=O)c2ccccc2)C(=O)c2ccccc21`, the inhibition was 5.32%.

Regarding `Clc1ccccc1CSc1nnc(-c2ccco2)c(-c2ccco2)n1`, the inhibition was 62.2% (active).

For the compound `CCOc1ccc(OCC)c(NC(=O)C(NS(=O)(=O)c2ccc3c(c2)oc(=O)n3C)C(C)C)c1` (stereo not drawn), the inhibition was -6.23%.

For the compound `O=C(CN1CCc2ccccc2C1)Nc1cccc(S(=O)(=O)N2CCOCC2)c1`, the inhibition is 5.27%.

Turning to `COc1ccc(S(=O)(=O)N2CCOCC2)cc1NC(=O)Cc1c(F)cccc1Cl`, the inhibition was 43.5% (active).

Consider `O=C(Nc1cc(S(=O)(=O)Nc2ccc(Cl)cc2)ccc1O)c1ccc(F)cc1F`, for which the inhibition is 61.9% (active).

Take `O=C(COC(=O)c1ccc(F)cc1)NCCCc1ccccc1`: the inhibition is 21.2%.

As to `CC(C)Nc1nnc(SC(C)C(=O)N(C)C2CCCCC2)s1` (stereo not drawn), the inhibition is 9.89%.

As to `O=C(NCCNc1ccc([N+](=O)[O-])cc1)c1cccc2c(Br)cccc12`, the inhibition is 2.72%.

In the case of `O=C(CSCc1c(Cl)cccc1Cl)NN1C(=O)c2ccccc2C1=O`, the inhibition is 11.8%.

As for `CCOC(=O)c1cccc(NC(=O)CCn2nnc3ccccc32)c1`, the inhibition was -12.2%.

As to `O=C(COC(=O)CCCN1C(=O)c2cccc3cccc(c23)C1=O)NC1CCS(=O)(=O)C1` (stereo not drawn), the inhibition is 3.81%.

`CC1CC(C)CN(c2ccc(S(=O)(=O)N3CCOCC3)cc2)C1` (stereo not drawn): the inhibition is 13.7%.

As to `COc1ccc(F)cc1C(=O)COC(=O)c1n[nH]c(=O)c2ccccc12`, the inhibition is 0.13%.

`Cn1cccc1C(=O)OCC(=O)NCCc1ccccc1`: the inhibition is 12.9%.

With `CC(C)Cc1nnc(NC(=O)CCC(=O)Nc2ccc3cn[nH]c3c2)s1`, the inhibition is 1.65%.

As for `C/C(=N\NC(=O)CNc1cccc2ccccc12)c1ccc(Br)s1`, the inhibition is 9.68%.

As for `O=C(COC(=O)/C=C/c1nc2ccccc2s1)Nc1ccccc1Oc1ccccc1`, the inhibition is -12.4%.

As to `CC(=O)c1c(C)[nH]c(C(=O)OCC(=O)Nc2cc(S(=O)(=O)N3CCCCC3)ccc2C)c1C`, the inhibition is 7.66%.

For the compound `Cc1cc(C(=O)CCC(=O)NNC(=O)c2ccccc2O)c(C)s1`, the inhibition is 7.6%.

Turning to `O/N=C(\C[n+]1ccccc1)c1ccc(Br)cc1`, the inhibition was -4.24%.

For the compound `COc1cccc(C2=CC(=O)C[C@H](c3ccc(F)cc3)C2)c1OC`, the inhibition was -13.9%.

Consider `COc1cc(/C=C/C(=O)OCC(=O)c2ccccc2)cc(OC)c1OC`, for which the inhibition was 18%.

For `O=C(NNC(=O)c1cc(S(=O)(=O)N2CCCCC2)ccc1Cl)c1ccccc1O`, the inhibition was 8.97%.

In the case of `CCN(CC)CCCC(C)n1c2nc(=O)[nH]c(=O)c-2nc2cc(Cl)ccc21` (stereo not drawn), the inhibition was 38.8% (active).

With `CC(=O)c1c(N2CCN(c3ccc(F)cc3)CC2)nc(=S)n(-c2ccccc2)c1C`, the inhibition is -5.81%.

For the compound `Cc1cccc(C)c1NC(=O)CN1C(=O)C(C)Oc2ccccc21` (stereo not drawn), the inhibition was 4.2%.

With `O=S(=O)(O)c1cc2onnc2c2ccccc12`, the inhibition is 18.2%.

On to `O=C(COC(=O)COc1ccccc1F)Nc1cccc(S(=O)(=O)N2CCCCC2)c1`, for which the inhibition is -7.67%.

Turning to `Cc1cc(=O)oc2c3c(cc(OCC(=O)NCc4ccccn4)c12)OC(C)(C)CC3`, the inhibition is 14.1%.

For `O=C(COc1ccc(Cl)cc1)Nc1ccc2c(c1)OCO2`, the inhibition was -4.53%.

On to `CCc1cc(=O)oc2c(C)c(OCC(=O)N3CC[C@@]4(O)CCCC[C@H]4C3)ccc12`, for which the inhibition is -2.6%.

For the compound `Cc1nnc(NC(=O)CSc2nccn2-c2cccc(C)c2C)s1`, the inhibition is 6.92%.

As to `O=[N+]([O-])c1ccc(N2CCOCC2)cc1`, the inhibition is 6.57%.

Take `Clc1ccc(CSc2nnc3c(n2)[nH]c2ccccc23)cc1`: the inhibition was -12.8%.

With `C=CCn1c(=S)[nH]c2scc(-c3ccco3)c2c1=O`, the inhibition is 38.7% (active).

`O=C(COC(=O)CNC(=O)C1CCCCC1)Nc1cccc(F)c1`: the inhibition is -0.43%.

As to `CC(=O)Nc1ccc(C(=O)OCC(=O)Nc2ccc([N+](=O)[O-])cc2C(F)(F)F)cc1`, the inhibition is 40.5% (active).

Regarding `COCCCN1C(=O)C(=O)/C(=C(/O)c2ccc(S(=O)(=O)N3CCOCC3)cc2)C1c1ccc(F)cc1` (stereo not drawn), the inhibition is 1.52%.

Consider `CC(C)C1C2=C(CC(C)(C)CC2=O)ON1c1ccccc1` (stereo not drawn), for which the inhibition was -5.16%.

On to `O=C(O)C(c1ccccc1)N1C(=O)/C(=C\c2ccc(-c3cccc(Cl)c3)o2)SC1=S` (stereo not drawn), for which the inhibition was 40.3% (active).

Turning to `O=C(NCc1ccccc1Cl)C1CCCO1` (stereo not drawn), the inhibition is 6.52%.

With `CC(=O)Nc1ccc(S(=O)(=O)NC(C)C(=O)OCC(=O)NC2CCCC2)cc1` (stereo not drawn), the inhibition is -5.65%.

On to `CN(C)S(=O)(=O)c1cccc(NC(=O)COc2ccc3ccccc3c2)c1`, for which the inhibition was -8.6%.

Consider `CCC(C)c1ccc(NC(=O)COC(=O)C2CCCC2)cc1` (stereo not drawn), for which the inhibition was 46.3% (active).

For the compound `O=C(Nc1ccc(Cl)cc1)C1c2cccc[n+]2CC(=O)N1Cc1ccc2c(c1)OCO2` (stereo not drawn), the inhibition was 43.6% (active).

In the case of `CS(=O)(=O)c1ccc(C(=O)OCC(=O)NNC(=O)COc2ccc(Cl)cc2)cc1`, the inhibition is 1.43%.

As for `Nc1nc(Br)c2ccccc2c1-c1ccc(F)cc1`, the inhibition was 0.32%.

For the compound `Cc1cc(C(=O)NCCc2ccc(Cl)cc2)c(C)o1`, the inhibition was 4.91%.

`Cc1cc(C)cc(NC(=O)c2cccc(NC(=O)C3C4CC5OC(=O)C3C5C4)c2)c1` (stereo not drawn): the inhibition is 6.12%.

Regarding `CC(C)[C@H](NC(=O)N1CCn2c1nc1ccccc12)C(=O)NCc1ccc2c(c1)OCO2`, the inhibition was -3.27%.

In the case of `Cc1ccsc1C(=O)OCC(=O)NCCc1ccccc1`, the inhibition was 25.5%.

Regarding `O=C(Nc1cccc(S(=O)(=O)NC2=NCCC2)c1)c1ccc(F)cc1F`, the inhibition was -3.56%.

Turning to `O=C(C1CCN(Cc2ccc(Cl)cc2)CC1)N1CCN(Cc2ccc3c(c2)OCO3)CC1`, the inhibition is 2.96%.

`COC(=O)c1cc(OCC(=O)NC2CCCc3ccccc32)cc(C(=O)OC)c1` (stereo not drawn): the inhibition was 0.45%.

As for `O=C(NC1=CC(=O)c2ccccc2C1=O)c1ccccc1`, the inhibition is 45.2% (active).

As for `CCOC(=O)C(=CNNc1ccsc1C(=O)OC)C(=O)OCC`, the inhibition was -1.37%.

Turning to `O=C(COC(=O)c1cccnc1Cl)Nc1ccc(S(=O)(=O)N2CCOCC2)cc1`, the inhibition is -2.28%.

As for `CCCCNC(=O)N(O)C1N(/N=C/c2ccc(N(C)C)cc2)C(=S)SC1(C)C` (stereo not drawn), the inhibition is 39% (active).

Consider `COc1cc(NC(=O)COC(=O)c2ccc([N+](=O)[O-])s2)cc(OC)c1OC`, for which the inhibition was 36.9% (active).

For the compound `Cc1ccc(NC(=O)C2CCCN2C(=O)OCc2ccccc2)cc1C` (stereo not drawn), the inhibition is -10.9%.

Consider `COc1ccc(S(=O)(=O)N2CCOCC2)cc1NC(=O)CSc1cc(C)ccc1C`, for which the inhibition is 2.32%.

With `Cc1cc(C(=O)OCC(=O)Nc2ccccc2Cl)c(C)o1`, the inhibition was 45.1% (active).

As for `COc1ccc(C(=O)OCC(=O)NCC2CCCCC2)cc1S(=O)(=O)N1CCCc2ccccc21`, the inhibition is 74.5% (active).

Consider `Cc1ccc(S(=O)(=O)N(NC2=NS(=O)(=O)c3ccccc32)C(=O)c2ccccc2)cc1`, for which the inhibition was -5.48%.

For `COc1ccc(C2=NN(c3ccccc3)C(c3cccs3)C2)cc1` (stereo not drawn), the inhibition was 6.25%.

For `CCOC(=O)C1CCCCN1Cc1ccc(OC)c(OC)c1OC` (stereo not drawn), the inhibition was -0.46%.

Take `CCOc1ccc(/C=C/C(=O)OCC(=O)c2ccccc2OC)cc1OC`: the inhibition was 6.36%.

Take `CC(NC(=O)CN1CCN(Cc2ccc(Cl)cc2)C1=O)c1ccc2c(c1)OCCO2` (stereo not drawn): the inhibition is 1.47%.

As to `O=C(COC(=O)c1ccc([N+](=O)[O-])o1)NC12CC3CC(CC(C3)C1)C2`, the inhibition is 59.8% (active).

As for `O=C(COC(=O)c1cccc(Cl)c1)Nc1ccc2[nH]c(=O)[nH]c2c1`, the inhibition was -4.35%.

For `CCCC(=O)N1CCC(CCC(=O)NC2CC2)CC1`, the inhibition was 2.54%.

As to `O=C(Cc1ccc(NC(=O)C2CCCN(C(=O)C3CCCCC3)C2)cc1)Nc1cccc(C(=O)N2CCCCC2)c1` (stereo not drawn), the inhibition was -2.71%.

Consider `O=C(O)c1ccc(NN=CC2=C(N3CCOCC3)/C(=C/c3ccccc3)CC2)cc1`, for which the inhibition was 1.44%.

In the case of `COc1ccccc1CNC(=O)COC(=O)c1cccs1`, the inhibition was 60.2% (active).

On to `O=C(CNCCO)NC12CC3CC(CC(C3)C1)C2`, for which the inhibition was 0.19%.

Consider `COc1cc(C(=O)OCC(=O)NC23CC4CC(CC(C4)C2)C3)cc(OC)c1OC`, for which the inhibition was 77.8% (active).

As to `CCOc1ncccc1C(=O)OCC(=O)NC1CC1`, the inhibition is 15.7%.

For the compound `COc1ccc(S(=O)(=O)N2CCCCCC2)cc1NC(=O)Cc1ccc(OC)c(OC)c1`, the inhibition is 14.1%.

Regarding `Cc1ccc(S(=O)(=O)N(C)CC(=O)OCC(=O)Nc2ccccc2)cc1`, the inhibition was 0.35%.

Consider `COc1ccc(S(=O)(=O)N2CN(CCc3ccc(OC)c(OC)c3)c3nc4ccccc4nc32)cc1`, for which the inhibition is 8.38%.

In the case of `O=C(COC(=O)c1cccc(Cl)c1)NC1CCCCCCC1`, the inhibition is 82.5% (active).
